Experimental data published in PubChem BioAssay AID1903 (Southern Research Specialized Biocontainment Screening …, 2009).
Out of some 310,000 compounds screened, about 1,200 (0.39%) were called active. The rule behind the calls is not given here. These entries were drawn from the full list. Measured potencies and affinities stand elsewhere.

Target: Large T antigen (Simian virus 40) (UniProt P03070)
Assay: TAg ATPase/helicase activity blockers – biochemical (AID 1903)
Details: SV40 large T antigen ATPase/helicase inhibition assay; at 20 µM; hits give high values

Sequence of Large T antigen (Simian virus 40) (P03070 whole entry, looked up): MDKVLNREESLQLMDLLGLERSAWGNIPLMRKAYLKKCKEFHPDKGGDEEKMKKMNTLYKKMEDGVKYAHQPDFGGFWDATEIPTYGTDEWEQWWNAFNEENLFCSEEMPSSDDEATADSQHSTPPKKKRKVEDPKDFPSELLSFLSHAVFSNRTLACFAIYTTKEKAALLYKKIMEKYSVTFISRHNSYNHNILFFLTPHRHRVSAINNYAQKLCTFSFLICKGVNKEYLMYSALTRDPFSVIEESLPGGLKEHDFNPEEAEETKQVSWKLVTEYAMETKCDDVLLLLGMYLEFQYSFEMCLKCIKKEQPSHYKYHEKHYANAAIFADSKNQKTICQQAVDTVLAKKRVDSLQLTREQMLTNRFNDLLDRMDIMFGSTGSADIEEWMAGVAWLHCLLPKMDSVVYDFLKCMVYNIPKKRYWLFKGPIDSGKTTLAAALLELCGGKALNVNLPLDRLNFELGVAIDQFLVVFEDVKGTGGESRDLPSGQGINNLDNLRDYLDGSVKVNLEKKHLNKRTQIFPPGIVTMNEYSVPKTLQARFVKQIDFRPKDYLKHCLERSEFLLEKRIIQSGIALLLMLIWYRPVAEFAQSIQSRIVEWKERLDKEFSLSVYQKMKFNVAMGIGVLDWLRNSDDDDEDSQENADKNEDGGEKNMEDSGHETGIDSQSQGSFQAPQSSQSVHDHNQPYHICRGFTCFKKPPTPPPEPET

inhibition, inactive:
Cc1ccc(NS(=O)(=O)c2cc(C(=O)N(C)C)ccc2C)cc1C 7.8%, CC(=O)Nc1ccc(NC(=O)CCOc2ccccc2C)cc1 9.91%, O=C(NCCc1nnc2ccc(N3CCCCCC3)nn12)c1ccccc1F 10%, COc1ccc(C(=O)NCC(C)(C)CNC(=O)c2ccc(OC)cc2)cc1 11.7%, CCN(CC)c1ccc(CN(C(=O)c2ccco2)C2CCS(=O)(=O)C2)cc1 (configuration not stated) 21.8%, COC(=O)C1=C(C(=O)OC)[C@@H]2N(C)c3ccc(OC)cc3[C@@]23C[C@@H](C(=O)OC)N(S(=O)(=O)c2ccc([N+](=O)[O-])cc2)C3=N1 1.76%, CCOC(=O)C1=NN(c2ccc(C)cc2)CC1C(=O)OC (configuration not stated) 7.97%, CCOc1cc(C(=O)N[C@@H](C)C(=O)N2CCC3(CC2)NCCc2[nH]cnc23)cc(OCC)c1OCC 4.98%, COc1cc(/C=N/NC(=S)NCCN2CCOCC2)cc(OC)c1OC 12.4%, S=C(NCCN1CCOCC1)N/N=C/c1ccccc1 2.2%, COc1cc(/C=N/NC(=S)NCCN2CCOCC2)cc(OC)c1O 30.1%, COCCCNC(=S)N/N=C/c1ccc(O)cc1 46.2%, Oc1cccc(/C=N/NC(=S)NCCN2CCOCC2)c1O 50.5%, COCCCNC(=S)N/N=C/c1ccccc1O 12.5%, CCOc1ccc(CNC(=S)N/N=C/c2ccc(OC)c(OC)c2)cc1 9.25%, COc1ccc(CNC(=S)N/N=C/c2ccc(OC)c(OC)c2)cc1 4.58%, CC(=O)c1cccc(NC(=S)NC(=O)c2ccccc2Br)c1 4.36%, COCCn1c(-c2ccc(Br)cc2)csc1=Nc1cccnc1 8.06%, O=C(CN1CCN(C(=O)c2ccco2)CC1)Nc1ccc(Cl)c(S(=O)(=O)N2CCOCC2)c1 0.58%, O=C(Nn1cnnc1)C(Sc1ccccc1)c1ccccc1 (configuration not stated) 1.32%, O=C(NCCF)[C@H]1C[C@@H]1[C@H](NP(=O)(c1ccccc1)c1ccccc1)c1ccccc1 3.51%, COc1ccc2oc(C(=O)OCC(=O)Nc3ccc(N4CCOCC4)cc3)c(C)c2c1 14%, CC(C)CCn1c(CN2CC(C)OC(C)C2)nc2c1c(=O)n(C)c(=O)n2C (configuration not stated) 4.84%, CC(C)Oc1ccc(Br)cc1/C=N\NC(N)=S 16%, CC(C)NC(=O)c1nn2c(C(F)(F)F)cc(-c3ccco3)nc2c1Cl 10.7%, Cc1nn(-c2cccc(Cl)c2)nc1C(=O)O 6.68%, Cn1c(=O)n(-c2cccc(Cl)c2)c(=O)n1C 10.7%
